For 7 compounds, Potency and outcome results are on record in PubChem BioAssay (Tox21).

Each structure is given as a SMILES string. Unmarked numbers belong to inactive results. Records with an inconclusive call do not appear. Activity calls are given as the source filed them. Unless noted, calls come from the whole dose curve.

Assay [1] in a line: Nuclear factor erythroid 2-related factor 2/antioxidant responsive element (Nrf2/ARE) small molecule agonists: qHTS cell viability counter screen in human keratinocytes (AID 1919968; active = well fitted curve in the direction sought with a large enough effect in the repeat runs; an effect the other way counts as inactive or inconclusive; note: nearly all actives have a fitted effect of over 55% in size). The method in brief:
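HaCaT ARE reporter line, 1,500 cells/well; 5 h settle, 37 C/5% CO2; cpd in DMSO pinned; 23 h exposure; CellTiter-Fluor, 1 h; fluorescence.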
For orientation: In qHTS, concentration-response curves come from the screen itself.

Assay [2] is described as follows: Nuclear factor erythroid 2-related factor 2/antioxidant responsive element (Nrf2/ARE) small molecule agonists: luciferase reporter gene qHTS assay in human keratinocytes (AID 1919969). Note: nearly all actives have a fitted effect of over 35% in size.
The target of assay [3] is Gonadotropin-releasing hormone receptor (Homo sapiens) (UniProt P30968). The assay is described as follows: Human gonadotropin-releasing hormone receptor (GnRHR) small molecule agonists, calcium flux assay in GnRHR-HEK293 cells (AID 1920063). Note: nearly all actives have a fitted effect of over 35% in size. The essentials: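 GnRHR-HEK293, 1500 cells/well, 18 h 37 C/5% CO2; Ca dye 1 h 37 C; cpd pinned (DMSO), agonist mode; kinetic FL 480/540, 3 min, 1 s reads; 15 conc, n=3.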
Sequence of Gonadotropin-releasing hormone receptor (Homo sapiens) (P30968 whole entry, looked up): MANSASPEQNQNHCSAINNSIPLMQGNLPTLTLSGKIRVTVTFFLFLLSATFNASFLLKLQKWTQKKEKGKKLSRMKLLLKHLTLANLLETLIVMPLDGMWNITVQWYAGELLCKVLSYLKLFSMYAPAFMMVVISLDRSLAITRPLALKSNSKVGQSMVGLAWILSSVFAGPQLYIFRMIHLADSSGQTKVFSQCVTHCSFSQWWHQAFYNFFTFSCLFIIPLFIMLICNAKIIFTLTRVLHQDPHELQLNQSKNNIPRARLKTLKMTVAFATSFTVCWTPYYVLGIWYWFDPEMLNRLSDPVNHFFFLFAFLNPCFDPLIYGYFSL

The target of assay [4] is KiSS-1 receptor (Homo sapiens) (UniProt Q969F8). The experiment in a line: Human kisspeptin (KISS1R) small molecule agonists, calcium flux assay in KISS1R-HEK293 cells (AID 1920064; active = well fitted curve in the direction sought with a large enough effect in the repeat runs; an effect the other way counts as inactive or inconclusive). The essentials:
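Stable human KISS1R HEK293 line; 18 h plating, 37 C/5% CO2; calcium dye 1 h 37 C; compound pin transfer; kinetic fluorescence Ex/Em 480/540, 3 min.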
(Calcium assays in cells follow changes in intracellular calcium, usually with a dye or a luminescent sensor.)

Assay [5] can be described thus: G protein-coupled receptor (GPCR) small molecule agonists, calcium flux assay: HEK293 wild type cell line counter screen (AID 1920065). The essentials:
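Kinetic fluorescence at Ex/Em 480/540, recorded every second over 3 min, served as the read-out after compound addition. Each compound was tested at 15 concentrations in triplicate on cells pre-loaded with calcium dye for 1 h.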

A short description of assay [6]: p53 small molecule agonists, cell-based qHTS assay with human liver microsomes (AID 1963577).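 Note: p53 response element beta-lactamase reporter cells with liver microsomes plus NADPH.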 The essentials: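 HLM-supplemented p53RE-bla reporter assay: 16 h compound exposure at 37 C, microsomes and NADPH each 0.5 mg/mL final, read by fluorescence intensity.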
Assay [7] is described as follows: p53 small molecule agonists, cell-based qHTS assay with rat liver microsomes (AID 1963578). The essentials: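 Quantitative HTS of the Tox21 10K library: p53RE-bla cells, rat liver microsomes plus NADPH at 0.5 mg/mL final each, 16 h at 37 C, beta-lactamase fluorescence detection.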
Assay [8] can be described thus: p53 small molecule agonists, cell-based qHTS assay with human liver microsomes: qHTS cell viability counter screen (AID 1963579). Note: nearly all actives have a fitted effect of over 45% in size. The essentials:
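Viability of p53RE-bla cells is measured as CellTiter-Glo luminescence following a 16 h, 37 C incubation with compound, liver microsomes from human donors and NADPH.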

A short description of assay [9]: p53 small molecule agonists, cell-based qHTS assay with rat liver microsomes: qHTS cell viability counter screen (AID 1963580). Note: nearly all actives have a fitted effect of over 45% in size. The essentials:
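Viability is assessed in parallel with the p53 reporter read: HCT-116 p53RE-bla cells receive compounds plus rat microsomes and NADPH (0.5 mg/mL final apiece), incubate 16 h at 37 C, and then CellTiter-Glo luminescence is recorded.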

The nature of assay [10]: p53 small molecule agonists, cell-based qHTS assay: qHTS cell viability counter screen (AID 1963581). Note: nearly all actives have a fitted effect of over 45% in size. The method in brief:
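HCT-116 p53RE-bla cells, 4,000/well, plated 5 h before compound pin transfer; 16 h at 37 C; bla substrate 2 h RT; then CellTiter-Glo, 30 min RT, luminescence.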

Assay [11] is described as follows: p53 small molecule agonists, cell-based qHTS assay (AID 1963582; active = well fitted activation curve with a large enough effect in the signal ratio in the repeat runs, not every such curve was filed as active; the % refers to the signal ratio). The essentials:
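Reporter line: p53RE-bla. Pre-incubation 5 h, 37 C, 5% CO2; compound (DMSO, pin tool) 16 h, 37 C; B/G FRET substrate 2 h RT; fluorescence intensity read.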

Assay [12] has as its target 5-hydroxytryptamine receptor 2A (Homo sapiens) (UniProt P28223). The experiment in a line: 5-hydroxytryptamine receptor 2A (HTR2A) small molecule agonists, cell-based qHTS assay (AID 1963587). Note: nearly all actives have a fitted effect of over 30% in size. The essentials: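 CHO cells stably expressing human HTR2A, plated 18 h, loaded with calcium dye 1 h at 37 C. Agonist mode: compounds added and intracellular calcium fluorescence recorded kinetically for 2 min at 1 sec intervals.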

In assay [13] the target is Muscarinic acetylcholine receptor M1 (Homo sapiens) (UniProt P11229). The assay is described as follows: Cholinergic receptor muscarinic 1 (CHRM1) small molecule antagonists, cell-based qHTS assay (AID 1963588). Note: nearly all actives have a fitted effect of over 40% in size. The essentials:
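CHRM1-CHO calcium-flux assay, antagonist mode. Cells were seeded 18 h, dye-loaded 1 h at 37 C and given compound for 5 min at RT, then acetylcholine was added at 50nM. FDSS fluorescence was read 3 min; 15 concentrations, three runs.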

Assay [14] has the same target. The assay is described as follows: Cholinergic receptor muscarinic 1 (CHRM1) small molecule agonists, cell-based qHTS assay (AID 1963589). Note: nearly all actives have a fitted effect of over 35% in size. The essentials:
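Human M1 in stable CHO line; 18 h plating, 1 h dye load 37 C; cpd added (agonist mode); Ca2+ fluorescence kinetic read, 1 s intervals; 15 conc, 3 runs.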

Assay [15] can be described thus: cAMP Responsive Elements (CRE) small molecule agonists, cell-based qHTS assay (AID 1963590). The essentials: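 HEK 293T CRE-bla, 2,000 cells/well, 18 h preincubation 37 C/5% CO2; cpds (DMSO) pinned, 3 h; LiveBLAzer B/G FRET substrate, 2 h RT.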
The nature of assay [16]: cAMP Responsive Elements (CRE) small molecule antagonists, cell-based qHTS assay (AID 1963591; active = well fitted inhibition curve with a large enough effect in the signal ratio in the repeat runs, not every such curve was filed as active; the % refers to the signal ratio). The essentials: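 Beta-lactamase reporter read by FRET substrate (LiveBLAzer B/G) after 2 h at room temperature. CRE-bla HEK293T cells had received compound plus 0.25 uM (final) NKH477 for 3 h at 37 °C.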
The target of assay [17] is Beta-2 adrenergic receptor (Homo sapiens) (UniProt P07550). The experiment in a line: Adrenergic beta2 receptor (ADRB2) small molecule antagonists, cell-based qHTS assay (AID 1963592). Note: series mostly up to about 92 µM; nearly all actives have a fitted effect of over 50% in size. The method in brief:
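Cells (CHO, stable ADRB2 overexpression) incubated 18-20hr at 37C; compounds added from DMSO; agonist mix (1nM isoproterenol, 100uM IBMX, 25uM Ro-20-1724) added; 0.5hr RT; d2-cAMP and anti-cAMP-cryptate added; 1hr RT; 665/615 nm read.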

For assay [18] the target is unchanged. The experiment in a line: Adrenergic beta2 receptor (ADRB2) small molecule agonists, cell-based qHTS assay (AID 1963593).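 Note: CHO cells stably overexpressing human ADRB2.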 The essentials:
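CHO cells stably over-expressing ADRB2 were plated overnight at 37C, then dosed with compounds plus a stimulation mix containing 100uM IBMX and 25uM Ro-20-1724 for 0.5hr at room temperature. cAMP was measured by HTRF competition, 1hr.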

Assay [19] deals with D(2) dopamine receptor (Homo sapiens) (UniProt P14416). The assay is described as follows: Dopamine D2 receptor (DRD2) small molecule agonists, cell-based qHTS assay (AID 1963594). Note: nearly all actives have a fitted effect of over 35% in size. The essentials: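 HEK293 cells stably expressing human DRD2, pre-treated with PDE inhibitor Ro20-1724 (0.1 mM final) and compound 10 min at room temperature, then stimulated with NKH477 (200nM […]) for 30 min. cAMP read by HTRF (665/620 nm).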
Sequence of D(2) dopamine receptor (Homo sapiens) (P14416 whole entry, looked up): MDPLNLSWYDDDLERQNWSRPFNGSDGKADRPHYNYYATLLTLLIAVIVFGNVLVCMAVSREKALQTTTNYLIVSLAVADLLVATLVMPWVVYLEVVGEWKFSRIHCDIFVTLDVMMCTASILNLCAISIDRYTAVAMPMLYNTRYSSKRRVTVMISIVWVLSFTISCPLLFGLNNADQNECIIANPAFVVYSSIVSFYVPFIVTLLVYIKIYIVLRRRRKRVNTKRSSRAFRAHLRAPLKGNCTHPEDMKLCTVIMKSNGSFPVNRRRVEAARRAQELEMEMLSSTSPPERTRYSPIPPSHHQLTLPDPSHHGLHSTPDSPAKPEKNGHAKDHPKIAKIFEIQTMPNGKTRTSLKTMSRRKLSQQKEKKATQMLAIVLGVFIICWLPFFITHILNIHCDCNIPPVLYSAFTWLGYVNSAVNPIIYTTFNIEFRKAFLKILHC

For assay [20] the target is unchanged. The assay is described as follows: Dopamine D2 receptor (DRD2) small molecule antagonists, cell-based qHTS assay (AID 1963595; active = well fitted inhibition curve with a large enough effect in the signal ratio in the repeat runs, with a control signal flat; the % refers to the signal ratio; note: potency is the fitted concentration of half-maximal effect). The method in brief:
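Cells were plated and grown for 24 h at 37 °C. Ro20-1724 (0.1 mM final) went in first, then compound for 10 min. NKH477 (200 nM) with quinpirole (12 nM) followed for 30 min at RT, then HTRF detection reagents for 1 h.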

Sequence of Muscarinic acetylcholine receptor M1 (Homo sapiens) (P11229 whole entry, looked up): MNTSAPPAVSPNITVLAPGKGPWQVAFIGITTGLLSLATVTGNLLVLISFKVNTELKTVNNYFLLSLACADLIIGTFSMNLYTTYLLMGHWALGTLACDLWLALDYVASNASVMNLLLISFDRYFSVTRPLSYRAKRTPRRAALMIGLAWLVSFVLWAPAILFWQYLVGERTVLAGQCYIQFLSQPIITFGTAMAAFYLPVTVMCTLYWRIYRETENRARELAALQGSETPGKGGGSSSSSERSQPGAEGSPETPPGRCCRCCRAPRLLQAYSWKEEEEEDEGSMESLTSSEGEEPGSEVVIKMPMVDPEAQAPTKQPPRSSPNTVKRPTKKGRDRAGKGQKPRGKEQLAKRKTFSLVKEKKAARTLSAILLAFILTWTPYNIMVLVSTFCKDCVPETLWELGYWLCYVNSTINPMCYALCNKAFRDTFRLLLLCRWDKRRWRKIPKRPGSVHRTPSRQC
Sequence of Beta-2 adrenergic receptor (Homo sapiens) (P07550 whole entry, looked up): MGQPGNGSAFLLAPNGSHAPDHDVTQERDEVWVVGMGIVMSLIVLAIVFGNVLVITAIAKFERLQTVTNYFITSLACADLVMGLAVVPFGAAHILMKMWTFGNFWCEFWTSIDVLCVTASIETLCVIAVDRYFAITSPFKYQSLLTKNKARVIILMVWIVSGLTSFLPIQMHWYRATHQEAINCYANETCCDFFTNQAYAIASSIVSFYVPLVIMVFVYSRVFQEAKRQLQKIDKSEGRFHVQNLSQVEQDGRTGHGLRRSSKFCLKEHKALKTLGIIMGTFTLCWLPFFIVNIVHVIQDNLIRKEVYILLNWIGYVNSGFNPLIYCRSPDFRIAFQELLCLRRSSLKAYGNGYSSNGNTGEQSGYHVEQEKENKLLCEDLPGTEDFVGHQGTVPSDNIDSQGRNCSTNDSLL
Sequence of KiSS-1 receptor (Homo sapiens) (Q969F8 whole entry, looked up): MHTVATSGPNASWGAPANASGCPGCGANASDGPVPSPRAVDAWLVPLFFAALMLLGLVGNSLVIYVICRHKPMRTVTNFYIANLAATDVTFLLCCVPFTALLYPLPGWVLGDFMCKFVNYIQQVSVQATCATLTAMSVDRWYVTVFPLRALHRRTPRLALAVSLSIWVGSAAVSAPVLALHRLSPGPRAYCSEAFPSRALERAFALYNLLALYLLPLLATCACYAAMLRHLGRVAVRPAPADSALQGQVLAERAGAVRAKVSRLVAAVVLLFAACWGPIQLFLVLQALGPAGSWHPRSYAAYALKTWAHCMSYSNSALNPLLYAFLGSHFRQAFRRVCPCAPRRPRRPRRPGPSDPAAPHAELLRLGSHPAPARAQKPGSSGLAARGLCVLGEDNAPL
Sequence of 5-hydroxytryptamine receptor 2A (Homo sapiens) (P28223 whole entry, looked up): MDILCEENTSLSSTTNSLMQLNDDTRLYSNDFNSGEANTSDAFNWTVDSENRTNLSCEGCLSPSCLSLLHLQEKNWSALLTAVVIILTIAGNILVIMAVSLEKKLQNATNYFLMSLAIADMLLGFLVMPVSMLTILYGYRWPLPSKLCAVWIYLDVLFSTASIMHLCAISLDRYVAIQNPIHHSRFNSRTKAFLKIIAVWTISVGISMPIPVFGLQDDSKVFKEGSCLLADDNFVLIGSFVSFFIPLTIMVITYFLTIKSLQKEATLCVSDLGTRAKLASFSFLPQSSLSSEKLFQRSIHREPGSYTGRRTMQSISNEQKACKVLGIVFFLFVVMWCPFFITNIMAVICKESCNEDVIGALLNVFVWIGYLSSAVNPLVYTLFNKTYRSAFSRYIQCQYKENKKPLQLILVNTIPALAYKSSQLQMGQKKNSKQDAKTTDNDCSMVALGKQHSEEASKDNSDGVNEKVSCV

Turning to `CC(C)(C)C(=O)Oc1ccc(S(=O)(=O)Nc2ccccc2C(=O)NCC(=O)O)cc1`, the Potency entry in assay [1], in [2], in assay [3], in [6], in [7] and in assay [8] was “inactive” throughout. Moreover, the Potency result in assay [9], in assay [10], in assay [11], in assay [12], in [13] and in [14] was “inactive” throughout. Moreover, the Potency entry in [15], in assay [16], in [17], in assay [18], in [19] and in assay [20] was “inactive” each time. Moreover, the outcome in assay [4] and in [5] was inactive.
For `CC(=O)O[C@H]1CC[C@@]2(C)C(=CC[C@@H]3[C@@H]2CC[C@]2(C)C(C(C)=O)=CC[C@@H]32)C1`, the Potency entry in [1], in [2], in assay [3], in assay [6], in assay [7] and in assay [8] was “inactive” each time. Besides, the Potency result in assay [9], in assay [10], in [11], in assay [12], in assay [13] and in [14] was “inactive” in each case. In addition, the Potency result in assay [15], in assay [16], in [17], in assay [18] and in assay [20] was “inactive” each time. Moreover, the result in assay [4] and in [5] was inactive.
With `CCCCN1CCCC1C(=O)Nc1c(C)cc(C)cc1C` (stereo unspecified), the Potency result in assay [1], in assay [2], in [3], in assay [6], in assay [7] and in assay [8] was “inactive” each time. Also, the Potency result in [9], in [10], in assay [11], in assay [12], in [13] and in assay [17] was “inactive” in each case. The Potency entry in assay [19] and in assay [20] was “inactive” throughout. Also, the outcome in assay [4] and in assay [5] was inactive.
With `CC(C)C(=O)OCc1cccc(OC(=O)[C@@H]2N3C(=O)[C@@H](NC(=O)Cc4ccccc4)[C@H]3SC2(C)C)c1`, the Potency entry in [1], in assay [2], in [3], in assay [6], in assay [7] and in assay [8] was “inactive” throughout. Moreover, the Potency entry in assay [9], in [10], in assay [11], in [12], in assay [14] and in assay [15] was “inactive” each time. Further, the Potency result in [16], in [17] and in [19] was “inactive” each time. For the same compound, the outcome in assay [4] and in assay [5] was inactive.
Regarding `CCN(CC)CCNC(=O)c1cc(Br)c(N)cc1OC`, the Potency entry in [1], in [2], in assay [3], in assay [6], in assay [7] and in [8] was “inactive” each time. The Potency entry in assay [9], in [10], in assay [11], in assay [12], in assay [13] and in [15] was “inactive” each time. For the same compound, the Potency result in [16], in assay [17], in assay [18] and in assay [19] was “inactive” throughout. The result in [4] and in assay [5] was inactive. For the same compound, the Potency in assay [20] was 376 nM (active).
Turning to `Cc1nnc(C(=O)NC(C)(C)c2nc(C(=O)NCc3ccc(F)cc3)c(O)c(=O)n2C)o1`, the Potency result in assay [1], in assay [2], in assay [3], in assay [6], in [7] and in assay [8] was “inactive” throughout. Further, the Potency result in assay [9], in assay [10], in assay [11], in [12], in [13] and in assay [14] was “inactive” in each case. Also, the Potency entry in assay [16], in assay [17], in assay [18] and in assay [20] was “inactive” each time. In addition, the result in assay [4] and in [5] was inactive.
In the case of `CC(C)OC(=O)C(C)N(C(=O)c1ccccc1)c1ccc(F)c(Cl)c1` (stereo unspecified), the Potency entry in [1], in assay [2], in assay [3], in assay [6], in assay [7] and in assay [8] was “inactive” in each case. The Potency result in [9], in assay [10], in assay [11], in [12], in [13] and in assay [14] was “inactive” each time. The Potency result in [17], in assay [19] and in assay [20] was “inactive” in each case. The result in [4] and in assay [5] was inactive.
